From ChEMBL document CHEMBL3988442, “University of Dundee, Small-Polar-MMV Screening Library” (2021)
Screen size: about 38,000 compounds; about 1,200 (3.2%) showed an effect of 50% or more. The median lay at about -58%. The list comes from a sample in which strong results are over-represented; it also holds similar structures and randomly drawn compounds.

Tested on: Plasmodium falciparum
Assay: Calibr Malaria Delayed Death Assay SOP
Type: functional, organism-based
Set-up: scale not given: in the data most compounds retested in dose-response had high values
Settings: concentration 4.99e-06 (unit not given; other assays of the set use mol/L)

Structure (SMILES) | Percent Effect [%]
CC(C)c1cc(NC(=O)c2ccc(C(=O)NC(C)(C)C)cc2)[nH]n1 | 62.94
Clc1ccc(C2(CNC3=NCCN3)CCCCC2)cc1.I | 89.77
Cc1cccc(N2CC[C@H]3[C@H](CO[C@@H]3CN(C)Cc3ccco3)C2)n1.O=C(O)C(F)(F)F.O=C(O)C(F)(F)F | 3.761
CN(Cc1ccccc1)c1ncccc1CNC1CCCC1 | 65.38
CC(CCc1ccccc1)NC(=O)CNCCCN(C)C.O=C(O)C(=O)O (stereo not drawn) | -24.06
CS(=O)(=O)N1CCC2(CC1)CC(NCc1ccccn1)c1ccccc12 (stereo not drawn) | 1.106
Cc1cc(NCCC(=O)NC2CCCCC2)nc(-c2ccncc2)n1 | -22.05
CNC(=O)CCN(C)CC1(c2ccc(Br)cc2)CC1 | 86.7
N#Cc1cccc(CNC(=O)Nc2cccnc2N2CCCC2)c1 | -57.4
O=C(CN1CCC(c2nnc(C(F)(F)F)o2)CC1)Nc1cccc(Cl)c1 | -52.49
CC(C)N(C)C(=O)C1=NOC2(CCN(C(=O)c3ccnnc3)C2)C1 (stereo not drawn) | -187.4
CC(C)CC(NCc1cscn1)c1ccccn1 (stereo not drawn) | 28.89
Cc1cccc(-c2nc(N)nc3c2CN(C(=O)C2CCCC2)C3C)c1 (stereo not drawn) | 35.57
Cn1nnc2c1C(COCC1CC1)CN(C(=O)Cc1cccs1)C2 (stereo not drawn) | -35.42
Cc1ccc(C2(CN(C)Cc3c(C)nn(C)c3C)CCNCC2)nc1 | 16.34
CCc1cnc(N)nc1N[C@@H](C)c1ncccc1C | 2.334
CC(C)c1ccc(C(=O)N2CCOCC2CC(=O)c2ccco2)cn1 (stereo not drawn) | -33.41
NC(=O)c1cccnc1N1C[C@@H]2CC[C@H](C1)N(Cc1ccccn1)C2=O | -36.76
COCCN(Cc1ccoc1)S(=O)(=O)c1cccc(C(F)(F)F)c1 | -154.4
O=C(c1cnn[nH]1)N(CCCO)Cc1cccnc1 | -126.7
CCc1ccc(S(=O)(=O)N2CCCC(c3ncc[nH]3)C2)s1 (stereo not drawn) | 13.27
COc1ccc(Br)c(NC(=O)NCc2cnn(C)c2)c1 | -45
CC[C@@H](C)[C@@H](N)C(=O)Nc1cccc(-c2cnc(NCCO)nc2)c1 | -39.72

Structure (SMILES) | Percent Effect [%]
CCC[C@@H]1CN(C(=O)c2ccccc2-c2ccccc2)C[C@H]1N(C)C | 18.3
COCCN1CCCCC12CC(=O)N(c1ccccc1OC)C2.O=C(O)C(F)(F)F (stereo not drawn) | -87.11
COc1ccc(C2CCCCCN2S(N)(=O)=O)cc1 (stereo not drawn) | -81.61
Cc1noc(CN(C)CC2CCCN(CCc3ccc(Cl)cc3)C2)n1 (stereo not drawn) | -81.63
CN1CCC(N(Cc2ccco2)S(=O)(=O)c2ccc(Cl)cc2)CC1 | 54.64
CCc1cnc(N)nc1NCCCn1nc(C)nc1C | -48.25
Cc1noc(C)c1C(=O)NCC(c1ccsc1)N(C)C (stereo not drawn) | -8.165
CN1CCCN(C[C@@H]2CN(C(=O)N3CCOCC3)C[C@@H]2CO)CC1 | -70.22
CS(=O)(=O)NC[C@]12COC[C@H]1CN(CC1CCC1)C2.O=C(O)C(F)(F)F | -46.78
COc1ccc(CNCC2CN(C3CC3)CCO2)cc1F (stereo not drawn) | -41.72
Cc1ccc(CNC(c2ccc(F)cc2)c2nccn2C)o1 (stereo not drawn) | -33.59
CCN(CC)CCn1cnc(-c2ccccc2)c1-c1cnn(CC)c1 | 18.58
COCCN(Cc1cccs1)c1nc(CCN)nc2ccccc12 | 61.62
O=C(Cn1ccc2ccc(F)cc21)NC[C@@H]1CCCN2CCCC[C@H]12 | 36.3
CN(C)c1nccc(N2CCO[C@H]3CN(Cc4ccsc4)C[C@H]32)n1.O=C(O)C(F)(F)F | 68.45
CN(C)C(=O)C1CCCN1CCCNC(=O)Cc1ccccc1F (stereo not drawn) | -2.997
COc1ccc(C(C)NCc2c[nH]nc2C)cc1OC.Cl (stereo not drawn) | -66.18
CSCc1noc(CN2CCCCC2CCc2ccc(O)cc2)n1 (stereo not drawn) | -58.4
O=C(O)C(F)(F)F.c1cncc(N2CCCC3(CCN(CC4CCCO4)CC3)C2)c1 (stereo not drawn) | 46.34
CC(C)N(C)CC(=O)NCc1ccccc1N1CCN(C)CC1 | 43.49
COc1ccccc1CNC(C)c1ccc2[nH]c(=O)[nH]c2c1 (stereo not drawn) | -107.7
O=C(CCN1CCCC1c1cccc(F)c1)N1CCc2sccc2C1 (stereo not drawn) | 40.53
CC(C)N1C(=O)C2(CCN(C)CC2)c2cc(F)ccc21.Cl | -16.08

Structure (SMILES) | Percent Effect [%]
Cc1cccc(Nc2nccnc2C2CCCN(CC(=O)N(C)C)C2)n1 (stereo not drawn) | -114.3
COc1ccc(CNC(C)c2cccc(Cl)c2)c(OC)c1OC (stereo not drawn) | 42.06
Cc1sc2nc(CCN)nc(N3CCC(N4CCCC4)CC3)c2c1C | 84.16
Cn1cncc1CNC1CC2(CCN(CC3CC3)CC2)c2ccccc21.O=C(O)C(F)(F)F.O=C(O)C(F)(F)F (stereo not drawn) | -88.17
CN1C(Cn2cccn2)C[C@@H]2CN(C(=O)c3cccc(C#N)c3)CC[C@@H]21.O=C(O)C(F)(F)F.O=C(O)C(F)(F)F (stereo partly drawn) | -96.07
Cc1cccc(NC(=O)CN2C(=O)CC(C)(C)c3ccccc32)n1 | -54.59
COCCN(CC1CCCN(C2Cc3ccccc3C2)C1)C(=O)CSC (stereo not drawn) | -1.59
CN1CCCN(C(=O)c2ccnn2-c2ccc3ccccn23)CC1.O=C(O)C(F)(F)F | 69.35
Cc1c(CN2CCCCC2)c(O)n(CCCO)c(=O)c1C#N | -126.8
CCc1ccccc1CNC(=O)CNCC(F)(F)F | -137.2
Cc1cccc(NC(=O)N2CCn3cnc(COCC4CC4)c3C2)c1 | -185.1
CN(C(=O)Cn1nc(-c2cccs2)ccc1=O)C1CCS(=O)(=O)C1 (stereo not drawn) | -97.97
Cn1cc(C2CC(=O)NC23CCN(C(=O)NC2CC2)CC3)cn1 (stereo not drawn) | -54.83
CCc1ccccc1OCC(=O)N1CCOCC1c1ncon1 (stereo not drawn) | -47.11
CN(C)CCN1CCN(Cc2ccco2)Cc2cccnc21.O=C(O)C(F)(F)F.O=C(O)C(F)(F)F.O=C(O)C(F)(F)F | 11.84
COc1cccc(N2C(=O)CC3(CCNCC3)C2=O)c1.Cl | -133.6
COCCN1CCC(CNC(=O)Nc2ccc(F)c(Cl)c2)C1 (stereo not drawn) | -33.14
CCOCCNC(=O)c1cccnc1Sc1cc(OC)ccc1OC | -83.15
COc1ccc(C[C@H]2CN(c3cc(OC)ncn3)CC[C@@H]2OC)cc1.O=C(O)C(F)(F)F | -3.62
CCc1nccn1-c1cccc(C2CCCN(C3CCCCC3)C2)n1 (stereo not drawn) | 50.94
CC(C)NC(=O)N1CC[C@@H](N(C)C)[C@@H]1Cc1ccccc1.O=C(O)C(F)(F)F | 14.09
O=S(=O)(N1CCCC1)N(Cc1ccccc1)CC1CCCO1 (stereo not drawn) | -64.47
O=C(NCc1ccc2c(c1)OCO2)c1ccccc1C1CCNC1 (stereo not drawn) | -7.767

Structure (SMILES) | Percent Effect [%]
Cc1nc(CN2CCCC(N(C)Cc3cnn(C)c3)C2)no1 (stereo not drawn) | -49.27
CCN1CCOC(CNCc2ccc(OC)c(F)c2)C1 (stereo not drawn) | -53.15
O=C(O)C(F)(F)F.O=C(O)C(F)(F)F.O=C(O)C(F)(F)F.c1cncc(CN2CCC3(COCCN(C4CCOCC4)C3)C2)c1 (stereo not drawn) | -45.9
CCNC(=O)[C@@H]1C[C@H](N)CN1c1cc(C(F)(F)F)nc(N(C)C)n1 | 19.6
N#CCCN(CCN1CCOCC1)Cc1ccc(F)c(Br)c1 | 50.69
O=C(c1cccc2c1OCO2)N1CCCC(n2ccnc2)C1 (stereo not drawn) | -40.58
O=C(CO)N1CCC(F)(F)C2(CCN(c3ccccc3)C2)C1.O=C(O)C(F)(F)F (stereo not drawn) | -34.49
Cn1nc(C(=O)NC2(c3ccc(Cl)cc3)CCCC2)ccc1=O | 37.39
CCOC(=O)C1=NOC(Cc2cc(OC)c3c(c2)OCO3)C1 (stereo not drawn) | -124.2
Cc1noc(C)c1C(=O)N1CCC2(CC(N(C)c3ccncn3)C2)C1 (stereo not drawn) | -76.24
COc1cccc(OC)c1CN1CC(=O)N(c2ccc(C)cc2)CC1C (stereo not drawn) | 75.45
CS(=O)(=O)NCc1nnc2n1CCN(Cc1cccnc1)C2 | -124.8
CC(C)Oc1ncccc1CNC(=O)c1ccc(=O)[nH]n1 | -94.73
CC(C)(O)CN1CCN(C(=O)c2cccn2Cc2ccccc2)CC1 | -70.89
Cc1cnn(CC2CN(Cc3nnc(C4CC4)n3C)CCO2)c1 (stereo not drawn) | -158.8
O=C(Nc1nc2c(s1)CN(S(=O)(=O)C1CC1)CC2)c1ccsc1 | -79.83
CN(C)C1CCN(C(=O)c2ccnn2-c2ccc3ccccn23)CC1.O=C(O)C(F)(F)F | -10.05
Cc1cnccc1CN1CC[C@@](C)(O)[C@H](Oc2cccc(F)c2)C1 | 38.73
COc1ccc(NCC(=O)NCC(=O)N2CCCC2)c(C(F)(F)F)c1 | -93.16
CCCNCc1cn(Cc2ccccc2)nc1-c1cccnc1.Cl | 57.61
Cc1cnc(N2C[C@H]3CCN(CC4CC4)C[C@@H]3C2)nc1.O=C(O)C(F)(F)F | 37.51
CCCc1noc(CN2CCC(C(=O)Nc3cnn(CC)c3)CC2)n1 | -105
Cc1ccc(OCC(=O)NC2CCN(S(C)(=O)=O)CC2)cc1 | -121.3

Structure (SMILES) | Percent Effect [%]
Cc1[nH]c(=O)[nH]c(=O)c1CN1CCCC(CCc2ccccc2)C1 (stereo not drawn) | -20.63
O=C(c1ccc2[nH]c(=O)[nH]c2c1)N1CCC(Nc2cccnn2)CC1 | -46.87
CN1CCCCC1C(=O)N1CCN(c2ccccc2C#N)CC1 (stereo not drawn) | 8.936
CCn1cc(CNC(=O)CCc2nnc(-c3ccc(C)s3)o2)cn1 | -44.03
COc1ccc(OC)c(Sc2ncccc2C(=O)N(C)CCC#N)c1 | -164.4
CN1CCCCc2c1nc1c(c2N)CCC1.O=C(O)c1cc([N+](=O)[O-])ccc1Cl | 64.96
O=C(NCCc1ccccn1)C1=NN(c2ccccc2)C(=O)CN1 | -38.96
Cc1ccc(-c2n[nH]cc2CNCC2CCS(=O)(=O)C2)o1 (stereo not drawn) | -9.681
Cc1ccsc1C(=O)N1CCC2(CC1)C(=O)N(C)CCN2CC1CC1.O=C(O)C(F)(F)F | -41.45
Cc1cc2nc(-c3cn(C4CCNCC4)nn3)[nH]c2cc1C | 87.17
O=C(Cc1ccc2c(c1)CCC2)NC1CCN(Cc2ccccc2)CC1 | 27.79
CC(C)NC(=O)CSc1nc2c(cnn2CCO)c(=O)[nH]1 | -19.17
CN(Cc1ccccc1)CC1CC2(CO1)CN(Cc1nccs1)C2 (stereo not drawn) | 3.92
COc1ccc(F)cc1CN1CCCC(c2cc(C(N)=O)[nH]n2)C1 (stereo not drawn) | -17.41
O=C(O)C(F)(F)F.O=C(O)C(F)(F)F.c1cc2c(cc1CN1CC[C@H]3CO[C@H](CN4CCCC4)[C@H]3C1)OCO2 | 77.9
O=C1NC(C(=O)NCc2cccnc2Oc2ccc(F)c(F)c2)CO1 (stereo not drawn) | -127.9
O=C(NCCCn1ccccc1=O)c1cnc(-c2ccsc2)s1 | -39.04
CCCN1CCC(c2nc3ccc(-c4cccc(OC)c4)cn3n2)CC1.O=C(O)C(F)(F)F | -29.22
Cc1cncc(C2CCCN(CC3CCC3)C2)n1 (stereo not drawn) | -16.18
COc1ncc(CN2C[C@@H]3CC[C@@](O)(c4ccc(C)cn4)[C@@H]3C2)cn1.O=C(O)CC(O)(CC(=O)O)C(=O)O | -80.6
CSc1ccc(OCCN2CCNC(=O)CC2)cc1 | -70.99
